Screens (PubChem BioAssay)
The full list was thinned out, with hits kept by preference.
VDR inh – vitamin D3 receptor (human) inhibition | P11473 | VDR-SRC2-3 peptide fluorescence polarization, 2 h | Potency, µM, hits mostly inhibitors | actives 0.93% (n = 400,000)
Target sequence (P11473 whole entry, looked up): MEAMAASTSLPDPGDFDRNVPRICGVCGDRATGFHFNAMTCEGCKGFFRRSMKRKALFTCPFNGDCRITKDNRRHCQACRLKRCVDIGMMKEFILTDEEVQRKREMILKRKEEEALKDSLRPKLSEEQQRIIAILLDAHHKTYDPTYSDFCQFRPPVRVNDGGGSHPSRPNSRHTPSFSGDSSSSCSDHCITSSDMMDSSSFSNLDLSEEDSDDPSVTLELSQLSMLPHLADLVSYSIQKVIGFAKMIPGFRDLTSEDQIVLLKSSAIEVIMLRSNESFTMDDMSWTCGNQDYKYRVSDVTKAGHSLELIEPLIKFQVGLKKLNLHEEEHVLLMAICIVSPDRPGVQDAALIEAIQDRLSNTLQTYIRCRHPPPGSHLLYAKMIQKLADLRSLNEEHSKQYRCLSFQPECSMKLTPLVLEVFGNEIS
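Fluorescence polarization assay measuring small-molecule disruption of VDR binding to the coregulator peptide SRC2-3. Compounds were pin-transferred (23 nl) into the reagent mix and incubated 2 h at room temperature before reading.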
G9a inh – blocks human histone lysine methyltransferase G9a; G9a H3K9 monomethylation, AlphaScreen, 2 h; Potency, µM (highest dose often 102 µM), usual class: inhibitors; actives 8.8% (n = 350,000); AID 504332; note: nearly all actives have a fitted effect of over 75% in size
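AlphaScreen read-out: biotin-H3K9 peptide (500 nM) methylation by 20 nM enzyme with 20 uM SAM, 2 h at room temperature after 15 min compound preincubation; anti-monomethyl H3K9 antibody plus donor/acceptor beads, 10 min dark.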
Glioma ERSR ind – induces the endoplasmic reticulum stress response in human glioma cells; actives 0.02% (n = 420,000); Potency, µM, most hits filed as activators; U87-MG GRP78 promoter luciferase reporter, 16 h; note: series mostly up to about 76 µM; nearly all actives have a fitted effect of over 35% in size
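Stably transfected U87-MG human glioma cells carrying a GRP78-based luminescent sensor were seeded at 1000 cells/well, pin-dosed with compounds and incubated 16 h. Luciferase reagent was then added, and end-point luminescence was read after 10 min at room temperature.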
Sfp PPTase inh – blocks B. subtilis Sfp PPTase activity; Biochemical Sfp PPTase activity, qHTS; Potency, µM, usual class: inhibitors; actives 3.5% (n = 310,000); AID 1490;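 note: the enzyme is Sfp with the accession as filed and its product quenches rhodamine fluorescence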
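After 15 min at room temperature with compound, 15 nM Sfp received 5 uM rhodamine-CoA plus 12.5 uM BHQ-2-ybbR (50 mM Hepes pH 7.6, 10 mM MgCl2). Rate came from the fluorescence difference over 30 min, ex 525/em 598 nm.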
ALOX12 inh – ALOX12 (human) lipoxygenase inhibition; AID 1671190; actives 1.1% (n = 580,000); purified 12hLO, xylenol orange hydroperoxide absorbance; Potency, µM (titrated, usually from 108 µM), hits mostly inhibitors
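Purified human 12hLO (150 nM final) in 25 mM Hepes, 0.01% Triton X-100, pH 7.0 was preincubated 15 min at room temperature with compound. Then 40 uM arachidonic acid was added, 30 min. Hydroperoxide was read by Fe-XO absorbance ratio 573/405 nm.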
A number is an active result; ! = not active in a repeat; [ ] = remark or other dose. Calls come from the whole dose curve; as a rule, active = well fitted curve in the direction sought with a large enough effect; inconclusive = small, poorly fitted or top-dose-only effect, or another doubt; inactive = no such curve, though single readings can be large; an effect the other way counts as inactive or inconclusive.

For Cc1n[nH]c(=S)n(/N=C/c2ccccn2)c1=O the results were VDR inh inactive, G9a inh inconclusive, Glioma ERSR ind inactive, Sfp PPTase inh 50µM and ALOX12 inh inconclusive.
C/C(=N\NC(=O)C1CCCCC1)c1ccc(NC(=O)c2ccc(Cl)s2)cc1 was read as ALOX12 inh inactive.
COc1cc(Cl)ccc1-c1cccc(COc2cnc3c(ccn3CC(=O)O)c2)c1 was read as ALOX12 inh 63.1µM.
For Cc1ccc(NC(=O)CN2CCCC2)cc1Br the results were VDR inh inactive, G9a inh 50µM, Glioma ERSR ind inactive, Sfp PPTase inh inactive and ALOX12 inh inconclusive.
`Cc1nc2ccc(N=NC3=C(O)CC(C)(C)CC3=O)cc2s1` gave VDR inh inactive, G9a inh inconclusive, Glioma ERSR ind inactive, Sfp PPTase inh inactive and ALOX12 inh inactive.
`CCN(CC)c1ccc(/C=N/NC(=O)c2cnccn2)cc1` gave VDR inh inactive, G9a inh 56µM, Glioma ERSR ind inactive, Sfp PPTase inh inconclusive and ALOX12 inh inactive.
O=C(C#Cc1ccccc1)c1ccco1 was read as VDR inh 22µM, G9a inh 40µM, Glioma ERSR ind inactive, Sfp PPTase inh inconclusive and ALOX12 inh inactive.
`Cc1ccc(NC(=O)C(=O)NCCN2CCN(S(=O)(=O)c3ccc(F)cc3)CC2)cc1C` gave ALOX12 inh inactive.
Screening Cc1ccnc(NC(c2cccnc2)c2ccc3cccnc3c2O)c1 (stereo not given) returned VDR inh inconclusive, G9a inh 6.3µM, Glioma ERSR ind inactive, Sfp PPTase inh inconclusive and ALOX12 inh inconclusive.
O=C(/C=C/c1ccccc1)NC(=S)NNC(=O)c1ccccc1 was read as ALOX12 inh 6.3µM.
For COC(=O)N1CCc2nc(C(C)C)nc(-c3ccc(O)cc3)c2C1 the results were ALOX12 inh inactive.
COc1cc2c(c(OC)c1OC)C(c1ccc(O)cc1)CC(=O)O2 (stereo not given) was read as VDR inh inactive, G9a inh inconclusive, Glioma ERSR ind inactive, Sfp PPTase inh inactive and ALOX12 inh inactive.
`COc1cc(OC)c(OC)cc1CN1CCN(C(=O)CC(C)C)CC1` gave VDR inh inactive, G9a inh 17.8µM, Glioma ERSR ind inactive, Sfp PPTase inh inactive and ALOX12 inh inconclusive.
CCN(CCO)c1ccc(-n2c(N)c(C(=O)OC)c3nc4ccccc4nc32)cc1 was read as VDR inh inconclusive, G9a inh 35.5µM, Glioma ERSR ind inactive, Sfp PPTase inh inactive and ALOX12 inh inconclusive.
Screening CNC(=S)NNC(=O)c1ccccn1 returned ALOX12 inh inactive.
For CC(=O)N1CCC(C(=O)N2CCC3(CC2)NC(=O)N(c2cccc(Cl)c2)N3)CC1 the results were ALOX12 inh 1.26µM.
`CN(C)c1ccc(/C=N\Nc2ccccn2)cc1` gave VDR inh inactive, G9a inh 39.8µM, Glioma ERSR ind inactive, Sfp PPTase inh inactive and ALOX12 inh inconclusive.
`COc1cc(NC(=O)c2cc3sccc3n2C)cc(OC)c1` gave VDR inh inactive, G9a inh inconclusive, Glioma ERSR ind inactive, Sfp PPTase inh 50µM and ALOX12 inh inconclusive.
`O=c1[nH]c(=S)[nH]c2sccc12` gave VDR inh inactive, G9a inh 10µM, Glioma ERSR ind inactive, Sfp PPTase inh 22µM and ALOX12 inh 8.9µM.
COc1ccc(Nc2nc(CN3CCOCC3)nc3sc4c(c23)CCC(C)C4)cc1OC (stereo not given) was read as G9a inh inactive and Sfp PPTase inh inactive.
CCOc1ccc(-c2cccc(NS(=O)(=O)c3cc([N+](=O)[O-])ccc3Cl)c2)nn1 was read as VDR inh inactive, G9a inh 50µM, Glioma ERSR ind inactive and ALOX12 inh inactive.
`CCCC(=O)Nc1nc2ccc(OCC)cc2s1` gave VDR inh inactive, G9a inh inactive, Glioma ERSR ind inactive, Sfp PPTase inh inactive and ALOX12 inh inactive.
Screening Cc1ccccc1OCc1nnc(SCc2ccc(Cl)c(Cl)c2)n1C returned ALOX12 inh inactive.
O=C(Oc1cccc2cccnc12)c1cccc(-n2cnnn2)c1 was read as VDR inh inactive, G9a inh 5.6µM, Glioma ERSR ind inactive, Sfp PPTase inh inactive and ALOX12 inh inactive.
